# Screening data: PubChem BioAssay, several laboratories
# MazF activator – activators of E. coli MazEF toxin-antitoxin RNase; FAM/BHQ RNA-DNA oligo cleavage fluorescence, 5 h; hit rate 0.32% among 350,000; activation, % at 20 µM; in the data active = activation above about 50%
# Target sequence (P0AE70 whole entry, looked up): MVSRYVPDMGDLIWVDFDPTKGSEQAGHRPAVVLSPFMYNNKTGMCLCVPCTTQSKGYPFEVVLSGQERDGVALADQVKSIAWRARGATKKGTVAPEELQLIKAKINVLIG
# BoNT A protease – blocks Botulinum neurotoxin A light chain protease. multiplex microsphere protease substrate cleavage, flow cytometry. inhibition, % at 10 µM. hit rate 0.17% among 360,000. AID 588499; also: plate controls were buffer without enzyme for full effect and enzyme alone for no effect
# BoNT-F LC inh – BoNT F light chain protease inhibition | inhibition, % at 10 µM | Multiplex microsphere protease cleavage assay, flow cytometry | hit rate 0.22% among 360,000; in the data active = inhibition above about 35%, passing the limit was not always enough; inconclusive = no clear call, values can overlap the other calls; also: plate controls were buffer without enzyme for full effect and enzyme alone for no effect
# Anthrax LF inh2 – anthrax lethal factor protease inhibition | AID 588501 | inhibition, % at 10 µM | hit rate 0.12% among 360,000 | multiplex microsphere protease cleavage assay, LF | P15917; also: plate controls were buffer without enzyme for full effect and enzyme alone for no effect
# PriA SSB inh – inhibitors of Klebsiella pneumoniae PriA binding to SSB C-terminal tail. AlphaScreen SSBct-PriA binding, biotinylated peptide. inhibition, % at 33 µM. hit rate 0.6% among 430,000; in the data active = inhibition mostly above about 37%, no sharp cut-off; inactive = mostly below about 20%;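 also: plate controls were negative control peptide for no effect and reference peptide for full effect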
# Bead autofluor – compound fluorescence in toxin protease inhibitor counterscreen; hit rate 3.1% among 360,000; compound autofluorescence counterscreen, microsphere flow cytometry; hits give high values; fluorescence intensity (test concentration not listed); in the data active = fluorescence intensity above about 16000; inconclusive = no clear call, values can overlap the other calls
# The depositor's hits bear a star; ? = inconclusive; · = not tested or not shown; ! = not confirmed by another sample. Shown are actives, neighbours in structure and some others; about 3.3% of the full set was active somewhere. Rule as the data show it, unless noted: active = inhibition above about 30%; inconclusive = no clear call, values can overlap the other calls; inactive = below that.
SMILES,MazF activator,BoNT A protease,BoNT-F LC inh,Anthrax LF inh2,PriA SSB inh,Bead autofluor
O=C(Nc1ccccc1Oc1ccccc1)c1cccc([N+](=O)[O-])c1,-7,?,-3,-1,24,20430*
c1ccc(-c2noc(CC3CCCCC3)n2)cc1,3,-5,-21,-2,-46,6314
O=C(NCCn1cnc2ccsc2c1=O)c1cc(C2CC2)on1,·,·,·,·,38*,·
Cc1ccc(N=C2NC(=O)/C(=C/c3cccs3)S2)cc1C,54*,1,1,2,3,10283
CN(Cc1ccccc1)c1oc(COc2ccc(F)cc2)nc1C#N,·,·,·,·,64*,·
Cc1ccc(-n2c(=O)c3sccc3n(CC(=O)NCc3ccco3)c2=O)cc1,1,-1,-8,-2,2,8193
CNC(=O)NC1CC(=O)N(c2ccc(OC)c(OC)c2)C1 (configuration not stated),·,·,·,·,-11,·
COc1ccc(C)cc1NC(=O)CSc1nnc(-c2ccccn2)n1Cc1ccco1,3,?,-8,-1,-3,21479*
CCOc1ccccc1-n1c(CN2CCN(C(=O)c3ccco3)CC2)nc2ccccc2c1=O,2,-1,-3,-3,-10,23399*
O=C(CSc1ncc(-c2ccccc2)[nH]1)N1CCCc2ccccc21,·,·,·,·,39*,·
CCOP(=O)(c1ccc(N(C)C)cc1)C(O)c1ccccc1OC (configuration not stated),-2,?,5,-12,-15,18542*
NCc1ccc(-c2nccs2)cc1,·,·,·,·,-7,·
CSc1ncc(Cl)c(C(=O)Nc2nccs2)n1,·,·,·,·,-12,·
COCCN1CCCc2ccc(NC(=O)c3ccc(C(C)(C)C)cc3)cc21,·,·,·,·,29,·
CN(C)c1ccc(NC(=S)NC23CC4CC(CC(C4)C2)C3)cc1,-27,0,-5,-2,45*,4534
O=C(NC(=S)Nc1ccc(O)cc1)c1ccccc1Cl,8,0,0,-2,7,3528
COc1ccc(C2C(=C(O)c3ccc4c(c3)OCCO4)C(=O)C(=O)N2Cc2ccco2)c(OC)c1 (configuration not stated),·,·,·,·,3,·
CN(C)CCCN(C(=O)c1ccc(S(=O)(=O)N2CCc3ccccc32)cc1)c1nc2ccc(F)cc2s1,-20,·,·,·,46*!,·
CC(=O)N1CCc2c(sc(NC(=O)C3(c4ccc(Cl)cc4)CCCC3)c2C#N)C1,·,·,·,·,0,·
Cc1nn(-c2ccccc2)c2sc(C(=O)NNC(=O)COc3cccc4ccccc34)cc12,-1,0,-3,12,-6,6157
O=[N+]([O-])c1ccccc1NC(=S)NN=Cc1ccc(O)c(O)c1,·,·,·,·,42*,·
O=C(O)CC(C(=O)NC1CCCCC1)C1CCCO1 (configuration not stated),1,2,4,-1,-5,22137*
Cc1c([N+](=O)[O-])cc(S(=O)(=O)NCCOc2ccc(F)cc2)cc1[N+](=O)[O-],·,·,·,·,20,·
O=C(CSc1nnc(-c2ccccc2)c(-c2ccccc2)n1)Nc1nccs1,·,·,·,·,2,·
OC(COCc1ccccc1)COCc1ccccc1,9,-1,-5,1,-13,3037
SMILES,MazF activator,BoNT A protease,BoNT-F LC inh,Anthrax LF inh2,PriA SSB inh,Bead autofluor
CC(C)C(=O)Nc1ccc(NC(=O)c2cc3ccccc3o2)cc1,-2,-2,-5,-3,-1,22449*
COc1ccccc1Nc1nc(=O)[nH]nc1C,7,1,4,1,-5,10635
CC(C)NC(=O)COC(=O)c1ccc(NS(=O)(=O)c2ccc3c(c2)OCCO3)cc1,2,0,3,-1,-11,4556
COC(=O)CN1C(=O)C2(OCCCO2)c2cc(Br)ccc21,-4,0,4,0,4,23376*
COc1cccc([C@H](CNC(=O)CCc2ccccc2F)OC)c1,·,·,·,·,0,·
C[C@H](CO)N1C[C@H](C)[C@H](CN(C)S(C)(=O)=O)OCc2cnnn2CCCC1=O,68*,0,-1,-4,·,3016
NC(=O)CSc1nnc(-c2ccccn2)n1Cc1ccco1,4,2,?,12,-4,3486
CCOC(=O)C1CCN(C(=O)c2sc3nc(C)nc(N4CCC(C)CC4)c3c2C)CC1,3,-3,-4,-1,-1,21764*
CCCC(=O)Nc1nnc(Cc2ccccc2)s1,1,-2,-1,-3,-6,24700*
COC(=O)C1=C(C)N(Cc2ccc(OC)cc2)C(=O)C1,-4,-2,-3,-6,-27,20549*
COc1ccc(C2C(C(C)=O)=C(O)C(=O)N2CCc2ccccc2)c(OC)c1 (configuration not stated),-10,0,-4,-1,-11,16192*
CCSCC1CCCN1C1CCN(C(=O)Nc2ccc(C)c(C)c2)CC1 (configuration not stated),·,·,·,·,13,·
CN(C)C(CNc1ccc(C(F)(F)F)cc1[N+](=O)[O-])c1ccccc1 (configuration not stated),-14,0,17,-5,49*,5498
C=CCN=C(NC#N)SCC(=O)c1cccc(OC)c1,-4,?,-8,-2,-4,22163*
CCOC(=O)N1CCN(C(=O)Nc2nc(CC(=O)NC(C)C)cs2)CC1,·,·,·,·,-4,·
O=C(COc1ccccc1F)NCCn1ncc2c(NCCc3ccccc3)ncnc21,·,·,·,·,-14,·
CCOc1ccc(-c2noc(CCC(N)=O)n2)cc1OCC,2,-3,-4,-2,-3,21943*
CCCOc1ccc(C(CC(=O)O)NC(=O)C23CC4CC(CC(C4)C2)C3)cc1 (configuration not stated),-9,0,0,-1,-10,23418*
COc1ccc(CCC(=O)NCCn2ccnc2C2CC2)cc1,·,·,·,·,7,·
O=C(Nc1nc(CC(=O)N2CCN(C(c3ccccc3)c3ccccc3)CC2)cs1)NC1CCCCC1,·,·,·,·,9,·
Cc1cccc(NC(=S)NNC(=S)NCc2ccccc2)c1,3,1,-1,0,0,22617*
O=C(c1ccccc1C(F)(F)F)N1Cc2cncnc2C1,·,·,·,·,-10,·
Cn1c(/C(C#N)=C(\O)COc2ccc3ccccc3c2)nc2ccccc21,174*,0,0,-2,-7,3278
Cc1sc(-n2c(C)cc(C=C3C(=O)NC(=O)NC3=O)c2C)c(C#N)c1C,-12,·,·,·,4,·
O=C(Nc1nc(-c2ccccn2)cs1)c1ncc(Cl)c(Cl)c1Cl,7,0,-5,-4,12,3167
Cn1c(=O)[nH]c(=O)c2c1nc(CN1CCOCC1)n2Cc1ccccc1,1,2,2,1,2,15936
COC(=O)CCSCC(=O)Nc1ccc(F)cc1,·,·,·,·,-10,·
Cc1sc(NC(=O)CSc2n[nH]c(N)n2)c(C#N)c1C,53*,0,-3,-4,1,3277
